In all, about 5,500 compounds went through this assay and about 2,000 (36%) were called active. Roughly 18% stayed inconclusive and do not appear here. Cut-off read from the data, not from the text of the source: active = normalized growth mostly below about 0.91 (no sharp cut-off); inconclusive = no clear call, values can overlap the other calls; inactive = mostly above about 0.92. The list shows a part of the results.
Test: chemical genetic growth profiling, strain panel (AID 1159580);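 note: tested at 20 µM; growth read once vehicle control cultures reached saturation at 30 °C; 1 = growth at the plate median or of vehicle wells; lower values mean less growth of the strain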
Settings: S. cerevisiae deletion strains, growth OD

Measured: normalized growth

C#CCN(C)CCCOc1ccc(Cl)cc1Cl
inactive: locus YAL040C, strain CLN3, stronger effect = lower value 1.01 | locus YCL061C, strain MRC1 (second series), stronger effect = lower value 0.989 | locus YDR150W, strain NUM1, stronger effect = lower value 0.974 | locus YDR363W, strain ESC2, stronger effect = lower value 0.991 | locus YER002W, strain NOP16, stronger effect = lower value 0.993 | locus YMR263W, strain SAP30, stronger effect = lower value 1 | locus YMR307W, strain GAS1, stronger effect = lower value 0.989 | locus YNL175C, strain NOP13, stronger effect = lower value 1 | locus YNL197C, strain WHI3, stronger effect = lower value 1 | locus YNL224C, strain SQS1, stronger effect = lower value 1.01 | locus YNL322C, strain KRE1, stronger effect = lower value 0.993 | locus YOR083W, strain WHI5 (second series), stronger effect = lower value 0.896 | locus YPL055C, strain LGE1, stronger effect = lower value 0.961
